# In PubChem BioAssay (NCI):
# About 79,000 compounds went through this panel and 15% of them were active in at least one assay; those are over-represented in the sample as a whole. Unmarked numbers belong to inactive results. Activity calls are given as the source filed them. Rule as the data show it: active = growth inhibition above about 70%; inactive = the rest.
# How the values were obtained:
# [1] = NCI Yeast Anticancer Drug Screen. Data for the rad52 strain (AID 147);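 also: 0% = growth of vehicle-treated control cultures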; details: S. cerevisiae rad52 mutant growth inhibition, hits give high values
# Outline: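 Yeast strain carrying a DNA damage repair alteration was exposed to test compounds. Growth inhibition was measured relative to vehicle-treated controls.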
# [2] = NCI Yeast Anticancer Drug Screen. Data for the wt1 strain (AID 149);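 also: 0% = growth of vehicle-treated wt1 cultures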; details: S. cerevisiae wt1 strain (SPY 50644) growth inhibition, hits give high values
# Outline: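 Using yeast strain wt1, compound-induced growth inhibition was determined against vehicle-treated cultures.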
# [3] = NCI Yeast Anticancer Drug Screen. Data for the rad50EPP+ strain (AID 151);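 also: 0% = growth of vehicle-treated control cultures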; details: S. cerevisiae rad50 mutant strain, hits give high values
# Outline: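 Yeast strain carrying rad50 alteration (rad50EPP+) exposed to compounds; growth inhibition measured relative to vehicle-treated controls.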
# [4] = NCI Yeast Anticancer Drug Screen. Data for the mgt1 strain (AID 153); details: S. cerevisiae mgt1 mutant growth inhibition, hits give high values
# Outline: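 Yeast mgt1 strain (DNA repair/cell-cycle alteration panel) exposed to compounds; growth inhibition measured relative to vehicle-treated controls.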
# [5] = NCI Yeast Anticancer Drug Screen. Data for the rad50 strain (AID 155);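 also: 0% = growth of vehicle-only cultures of the same strain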; details: S. cerevisiae rad50 strain growth inhibition, hits give high values
# Outline: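 Relative growth inhibition (compound vs vehicle) was measured in yeast with a defined repair-gene alteration.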
# [6] = NCI Yeast Anticancer Drug Screen. Data for the mec2-1 strain (AID 157); details: S. cerevisiae mec2-1 strain, hits give high values
# Outline: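 mec2-1 yeast strain, carrying an alteration in DNA damage repair or cell cycle control, was exposed to compounds; growth inhibition was measured relative to vehicle-treated controls.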
# [7] = NCI Yeast Anticancer Drug Screen. Data for the rad14 strain (AID 159);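 also: 0% = growth of vehicle-treated control cultures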; details: S. cerevisiae rad14 strain growth inhibition, hits give high values
# Outline: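 Screen for anticancer potential: a yeast strain altered in DNA damage repair is grown with compound, and reduced growth is quantified against vehicle controls.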
# [8] = NCI Yeast Anticancer Drug Screen. Data for the sgs1 mgt1 strain (AID 161);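 also: 0% = growth of cultures given vehicle only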; details: S. cerevisiae sgs1 mgt1 strain, hits give high values
# Outline: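 This yeast growth screen uses a strain with defined DNA-repair lesions; compound-treated growth is compared with vehicle-treated growth.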
# [9] = NCI Yeast Anticancer Drug Screen. Data for the CLN2oe strain (AID 163);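 also: 0% = growth of vehicle-only control cultures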; details: S. cerevisiae CLN2oe strain, hits give high values
# Outline: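 Yeast cells carrying a defined cell-cycle control alteration were exposed to test compounds. Growth inhibition was scored against vehicle-treated control cultures.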
# [10] = NCI Yeast Anticancer Drug Screen. Data for the cln2 rad14 strain (AID 165);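 also: 0% = growth equal to vehicle treated cultures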; details: S. cerevisiae cln2 rad14 strain, hits give high values
# Outline: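 Yeast carrying cln2 and rad14 alterations (cell cycle control and DNA damage repair) were exposed to compounds. Growth inhibition was measured against vehicle-treated controls.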
# [11] = NCI Yeast Anticancer Drug Screen. Data for the bub3 strain (AID 167); details: S. cerevisiae bub3 mutant strain, hits give high values
# Outline: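 Screening used yeast with an engineered genetic alteration affecting cell cycle control. Compound-exposed cultures were compared with vehicle cultures, and reduced growth was taken as inhibition.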
# [12] = NCI Yeast Anticancer Drug Screen. Data for the wt2 strain (AID 169);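 also: 0% = growth of vehicle-treated yeast cultures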; details: S. cerevisiae wt2 strain growth inhibition, hits give high values
# Outline: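 Yeast cells were exposed to test compounds, and growth inhibition was measured relative to vehicle-treated controls.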
# [13] = NCI Yeast Anticancer Drug Screen. Data for the mlh1 strain (AID 171);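 also: 0% = growth of vehicle-treated control cultures of the same strain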; details: S. cerevisiae mlh1 strain growth inhibition, hits give high values
# Outline: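 Yeast carrying a defined genetic alteration in DNA damage repair or cell cycle control were exposed to test compounds. Growth inhibition was measured relative to vehicle-treated controls.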
# [14] = NCI Yeast Anticancer Drug Screen. Data for the sgs1 strain (AID 173);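 also: 0% = growth of vehicle-only control cultures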; details: S. cerevisiae sgs1 mutant, hits give high values
# Outline: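 Yeast mutant strains carrying defined defects in DNA damage repair or cell cycle control were exposed to test compounds. Growth inhibition was scored against vehicle-treated controls.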
# [15] = NCI Yeast Anticancer Drug Screen. Data for the mlh1 rad18 strain (AID 175); details: S. cerevisiae mlh1 rad18 strain growth inhibition, hits give high values
# Outline: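 Growth inhibition of the yeast strain was measured after compound exposure and expressed relative to vehicle-treated controls. The strain carries defined defects in DNA damage repair.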
# [16] = NCI Yeast Anticancer Drug Screen. Data for the rad18 strain (AID 177); details: S. cerevisiae rad18 mutant growth inhibition, hits give high values
# Outline: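 Yeast carrying a defined DNA damage repair alteration were exposed to compounds. Growth inhibition was expressed relative to vehicle-treated controls.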
# [17] = at 5.0 µM (retest, dose inferred, filed as 0.5)
# [18] = at 50.0 µM (retest, dose inferred, filed as 5.0)
compound,measurement,setting,value
COc1ccc(N)c2c1C(=O)c1ccccc1C2=O,growth inhibition,[1]; at 1.2 µM,6%
same,growth inhibition,[1]; at 3.7 µM,11%
same,growth inhibition,[1]; at 11.0 µM,46%
same,growth inhibition,[1]; at 33.0 µM,90% (active)
same,growth inhibition,[1]; at 100.0 µM,96% (active)
same,growth inhibition,[2]; at 1.2 µM,0%
same,growth inhibition,[2]; at 3.7 µM,11%
same,growth inhibition,[2]; at 11.0 µM,14%
same,growth inhibition,[2]; at 33.0 µM,47%
same,growth inhibition,[2]; at 100.0 µM,94% (active)
same,growth inhibition,[3]; at 1.2 µM,9%
same,growth inhibition,[3]; at 3.7 µM,26%
same,growth inhibition,[3]; at 11.0 µM,59%
same,growth inhibition,[3]; at 33.0 µM,93% (active)
same,growth inhibition,[3]; at 100.0 µM,97% (active)
same,growth inhibition,[4]; at 1.2 µM,3%
same,growth inhibition,[4]; at 3.7 µM,-3%
same,growth inhibition,[4]; at 11.0 µM,8%
same,growth inhibition,[4]; at 33.0 µM,39%
same,growth inhibition,[4]; at 100.0 µM,93% (active)
same,growth inhibition,[5]; at 1.2 µM,7%
same,growth inhibition,[5]; at 3.7 µM,8%
same,growth inhibition,[5]; [17],30%
same,growth inhibition,[5]; at 11.0 µM,35%
same,growth inhibition,[5]; at 33.0 µM,89% (active)
same,growth inhibition,[5]; [18],39%
same,growth inhibition,[5]; at 50.0 µM,60.2%
same,growth inhibition,[5]; at 100.0 µM,96% (active)
same,growth inhibition,[6]; at 1.2 µM,-9%
same,growth inhibition,[6]; at 3.7 µM,0%
same,growth inhibition,[6]; [17],47%
same,growth inhibition,[6]; at 11.0 µM,12%
same,growth inhibition,[6]; at 33.0 µM,40%
same,growth inhibition,[6]; [18],56%
same,growth inhibition,[6]; at 50.0 µM,32.1%
same,growth inhibition,[6]; at 100.0 µM,81% (active)
same,growth inhibition,[7]; at 1.2 µM,-6%
same,growth inhibition,[7]; at 3.7 µM,-23%
same,growth inhibition,[7]; at 11.0 µM,2%
same,growth inhibition,[7]; at 33.0 µM,29%
same,growth inhibition,[7]; at 100.0 µM,93% (active)
same,growth inhibition,[8]; [17],-15%
same,growth inhibition,[8]; [18],79% (active)
same,growth inhibition,[8]; at 50.0 µM,62.5%
same,growth inhibition,[9]; at 1.2 µM,-2%
same,growth inhibition,[9]; at 3.7 µM,6%
same,growth inhibition,[9]; at 11.0 µM,17%
same,growth inhibition,[9]; at 33.0 µM,34%
same,growth inhibition,[9]; at 100.0 µM,89% (active)
same,growth inhibition,[10]; [17],62%
same,growth inhibition,[10]; [18],71% (active)
same,growth inhibition,[10]; at 50.0 µM,32.5%
same,growth inhibition,[11]; at 1.2 µM,-25%
same,growth inhibition,[11]; at 3.7 µM,-24%
same,growth inhibition,[11]; [17],41%
same,growth inhibition,[11]; at 11.0 µM,-32%
same,growth inhibition,[11]; at 33.0 µM,19%
same,growth inhibition,[11]; [18],72% (active)
same,growth inhibition,[11]; at 50.0 µM,49%
same,growth inhibition,[11]; at 100.0 µM,93% (active)
same,growth inhibition,[12]; at 1.2 µM,-11%
same,growth inhibition,[12]; at 3.7 µM,-11%
same,growth inhibition,[12]; at 11.0 µM,-6%
same,growth inhibition,[12]; at 33.0 µM,42%
same,growth inhibition,[12]; at 100.0 µM,93% (active)
same,growth inhibition,[13]; at 1.2 µM,-5%
same,growth inhibition,[13]; at 3.7 µM,-9%
same,growth inhibition,[13]; at 11.0 µM,1%
same,growth inhibition,[13]; at 33.0 µM,46%
same,growth inhibition,[13]; at 100.0 µM,94% (active)
same,growth inhibition,[14]; at 1.2 µM,-6%
same,growth inhibition,[14]; at 3.7 µM,-6%
same,growth inhibition,[14]; at 11.0 µM,6%
same,growth inhibition,[14]; at 33.0 µM,68%
same,growth inhibition,[14]; at 100.0 µM,96% (active)
same,growth inhibition,[15]; [17],27%
same,growth inhibition,[15]; [18],40%
same,growth inhibition,[15]; at 50.0 µM,77.5% (active)
same,growth inhibition,[16]; at 1.2 µM,-20%
same,growth inhibition,[16]; at 3.7 µM,-12%
same,growth inhibition,[16]; at 11.0 µM,-10%
same,growth inhibition,[16]; at 33.0 µM,54%
same,growth inhibition,[16]; at 100.0 µM,93% (active)
